Data taken from PubChem BioAssay AID540351 (The Scripps Research Institute Molecular Screening Center, 2011).
Unmarked numbers belong to inactive results. How the calls were made is not given here.

System: Potassium Channel [KATP]
Experiment: selectivity profiling over binding targets, CYP450 – biochemical, Ricerca HitProfilingScreen, selectivity assay for S1P3 agonist project, profiling panel (AID 540351)
Conditions: Ricerca receptor/enzyme binding panel plus CYP450, at 30 µM, hits give high values

O=C(c1cc(C2CC2)on1)N(C1CCCCC1)C1CCCCC1
inhibition: 16%
